The panel holds about 79,000 compounds, 15% with a hit somewhere; the sample as a whole holds those more often. Activity calls are given as the source filed them. Rule as the data show it: active = growth inhibition above about 70%; inactive = the rest.
Assay: NCI Yeast Anticancer Drug Screen. Data for the rad50 strain (AID 155);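 also: 0% = growth of vehicle-only cultures of the same strain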
Conditions: S. cerevisiae rad50 strain growth inhibition; at 50.0 µM; hits give high values
Procedure, shortened: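 Cells are treated with compound, grown, and their growth is then scored against vehicle-only cultures of the same repair-deficient yeast strain.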

Row | Compound | growth inhibition
1 | N#C/C(=C\c1ccc2c(c1)OCO2)c1ccccc1 | 10.4% (inactive)
2 | CN1CCCN(C(c2ccccc2)c2ccc(Cl)cc2)CC1 (stereo not given) | 3.9% (inactive)
3 | OCC1CCC(O)C(CO)N1 (stereo not given) | -6.65% (inactive)
4 | CCCCOC(=O)c1ccc(NC(=O)CCl)cc1 | 28.6% (inactive)
5 | COc1ccc(NNS(=O)(=O)O)cc1 | 1.45% (inactive)
6 | C=CCC(OC(C)=O)c1ccc(OC)c(OC)c1 (stereo not given) | 11.3% (inactive)
7 | COc1cccc(C(=O)O)c1OC | 11.2% (inactive)
8 | COc1ccc(-c2csc(NC(=O)Nc3nc(-c4ccc(OC)cc4)cs3)n2)cc1 | 4.25% (inactive)
9 | C=CCNC(=S)N/C=C(/C(=O)c1ccccc1)c1ccccc1 | -53.6% (inactive)
10 | O=C(NCc1ccccc1)/C(=C/c1ccccc1)NC(=O)c1ccccc1 | -33.1% (inactive)
11 | c1cc(CNCCNCc2ccncc2)ccn1 | -36% (inactive)
12 | Nc1ccn(C2OC(CO)C(O)C2F)c(=O)n1 (stereo not given) | 12.4% (inactive)
13 | C=COC(=O)CCOCC(CC)CCCC (stereo not given) | -6.1% (inactive)
14 | CCOC(=O)CO | 26% (inactive)
15 | O=C(NCCc1ccccc1)/C(=C\c1ccc(Cl)cc1Cl)NC(=O)c1ccccc1 | 1.65% (inactive)
16 | N#Cc1ccc2nc[nH]c2c1 | 18.7% (inactive)
17 | CCOc1ccc(C(=O)NCC(C)C)cc1 | -1.2% (inactive)
18 | c1ccc2[nH]c(Cc3nc4ccccc4[nH]3)nc2c1 | 48% (inactive)
19 | Cc1ccc(/C=N/NC(N)=S)s1 | 24.9% (inactive)

Assay: NCI Yeast Anticancer Drug Screen. Data for the mec2-1 strain (AID 157)
Conditions: S. cerevisiae mec2-1 strain, at 50.0 µM, hits give high values
Procedure, shortened: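 Using mec2-1 yeast: add compound, measure growth, express inhibition versus vehicle-treated cultures.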

Row | Compound | growth inhibition
20 | CCCCCCCCCCCCCC/C=C\C(CC(=O)O)C(=O)O (stereo not given) | -15.5% (inactive)
21 | O=C1C=C[C@H](O)[C@@]2(CO)O[C@@H]12 | 0.85% (inactive)
22 | Nc1ncnc2c1ncn2C1OC(CO)C2OC21 (stereo not given) | -7.85% (inactive)
23 | N#C/C(=C\c1ccc(C#N)cc1)C(=O)c1ccccc1 | 0.95% (inactive)
24 | Cc1cc2c3ccc(C)[n+](C)c3ccc2n1C | 5.9% (inactive)
25 | CCCNS(=O)(=O)c1ccc(Cl)cc1 | -2.9% (inactive)
26 | CC(=O)N(CCCCCCN(C(C)=O)C(C)=O)C(C)=O | -9.25% (inactive)
27 | ClCc1cccc2c(CCl)cccc12 | -6.25% (inactive)
28 | Nc1c(O)c(S(=O)(=O)O)c(O)c2c1C(=O)c1ccccc1C2=O | -2.7% (inactive)
29 | O=C(O)Cc1ccc(Cl)cc1 | -15.3% (inactive)
30 | COc1ccc(C(=O)/C(=N/Nc2ccccc2)c2ccc(OC)cc2)cc1 | -13.8% (inactive)
31 | O=C1CSc2ccccc2N1 | -8.45% (inactive)
32 | Clc1ccc(-c2noc(/C=C\c3ccccc3)n2)cc1 | -20.1% (inactive)
33 | CC(=O)N(C)N=Nc1ccc(C)cc1 | -23.6% (inactive)
34 | CC(=O)C1C(=O)C(=O)N(c2ccc(Cl)c(Cl)c2)C1=O (stereo not given) | -21% (inactive)
35 | CCC(=O)Oc1ccc2ccccc2c1 | 32.8% (inactive)
36 | COC1OC(C(O)C(O)CO)C(O)C(O)C1O (stereo not given) | -5.7% (inactive)
37 | CN(C(=S)S(=O)(=O)C12CC3CC(CC(C3)C1)C2)c1ccccc1 | 4.7% (inactive)
38 | COC1OC(C(COC(C)=O)OC(C)=O)C(OC(C)=O)C(OC(C)=O)C1OC(C)=O (stereo not given) | 1.75% (inactive)

Row | Compound | growth inhibition
39 | N#C/C(=C\c1ccc2c(c1)OCO2)c1ccccc1 | -0.7% (inactive)
40 | CN1CCCN(C(c2ccccc2)c2ccc(Cl)cc2)CC1 (stereo not given) | -16.9% (inactive)
41 | OCC1CCC(O)C(CO)N1 (stereo not given) | -29.6% (inactive)
42 | CCCCOC(=O)c1ccc(NC(=O)CCl)cc1 | 18.8% (inactive)
43 | COc1ccc(NNS(=O)(=O)O)cc1 | 4.7% (inactive)
44 | C=CCC(OC(C)=O)c1ccc(OC)c(OC)c1 (stereo not given) | 1.35% (inactive)
45 | COc1cccc(C(=O)O)c1OC | 14.4% (inactive)
46 | COc1ccc(-c2csc(NC(=O)Nc3nc(-c4ccc(OC)cc4)cs3)n2)cc1 | -0.95% (inactive)
47 | C=CCNC(=S)N/C=C(/C(=O)c1ccccc1)c1ccccc1 | -23.8% (inactive)
48 | O=C(NCc1ccccc1)/C(=C/c1ccccc1)NC(=O)c1ccccc1 | -31.4% (inactive)
49 | c1cc(CNCCNCc2ccncc2)ccn1 | -48% (inactive)
50 | Nc1ccn(C2OC(CO)C(O)C2F)c(=O)n1 (stereo not given) | 0.45% (inactive)
51 | C=COC(=O)CCOCC(CC)CCCC (stereo not given) | -15.1% (inactive)
52 | CCOC(=O)CO | 6.85% (inactive)
53 | O=C(NCCc1ccccc1)/C(=C\c1ccc(Cl)cc1Cl)NC(=O)c1ccccc1 | -6.15% (inactive)
54 | N#Cc1ccc2nc[nH]c2c1 | -6.75% (inactive)
55 | CCOc1ccc(C(=O)NCC(C)C)cc1 | 2.4% (inactive)
56 | c1ccc2[nH]c(Cc3nc4ccccc4[nH]3)nc2c1 | -14.4% (inactive)
57 | Cc1ccc(/C=N/NC(N)=S)s1 | 1.9% (inactive)

Assay: NCI Yeast Anticancer Drug Screen. Data for the sgs1 mgt1 strain (AID 161);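 also: 0% = growth of cultures given vehicle only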
Conditions: S. cerevisiae sgs1 mgt1 strain, at 50.0 µM, hits give high values
Procedure, shortened: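 Yeast cells carrying a defined DNA-repair defect were exposed to test compounds. Growth inhibition was measured relative to vehicle-treated controls.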

Row | Compound | growth inhibition
58 | CCCCCCCCCCCCCC/C=C\C(CC(=O)O)C(=O)O (stereo not given) | 6.1% (inactive)
59 | O=C1C=C[C@H](O)[C@@]2(CO)O[C@@H]12 | -14.5% (inactive)
60 | Nc1ncnc2c1ncn2C1OC(CO)C2OC21 (stereo not given) | 2.05% (inactive)
61 | N#C/C(=C\c1ccc(C#N)cc1)C(=O)c1ccccc1 | 16.4% (inactive)
62 | Cc1cc2c3ccc(C)[n+](C)c3ccc2n1C | 10.6% (inactive)
63 | CCCNS(=O)(=O)c1ccc(Cl)cc1 | -0.45% (inactive)
64 | CC(=O)N(CCCCCCN(C(C)=O)C(C)=O)C(C)=O | -0.5% (inactive)
65 | ClCc1cccc2c(CCl)cccc12 | 0.9% (inactive)
66 | Nc1c(O)c(S(=O)(=O)O)c(O)c2c1C(=O)c1ccccc1C2=O | 31.1% (inactive)
67 | O=C(O)Cc1ccc(Cl)cc1 | 29% (inactive)
68 | COc1ccc(C(=O)/C(=N/Nc2ccccc2)c2ccc(OC)cc2)cc1 | -1.25% (inactive)
69 | O=C1CSc2ccccc2N1 | 32% (inactive)
70 | Clc1ccc(-c2noc(/C=C\c3ccccc3)n2)cc1 | 4.8% (inactive)
71 | CC(=O)N(C)N=Nc1ccc(C)cc1 | -13.6% (inactive)
72 | CC(=O)C1C(=O)C(=O)N(c2ccc(Cl)c(Cl)c2)C1=O (stereo not given) | -2.35% (inactive)
73 | CCC(=O)Oc1ccc2ccccc2c1 | 28.5% (inactive)
74 | COC1OC(C(O)C(O)CO)C(O)C(O)C1O (stereo not given) | 11.8% (inactive)
75 | CN(C(=S)S(=O)(=O)C12CC3CC(CC(C3)C1)C2)c1ccccc1 | 4.35% (inactive)
76 | COC1OC(C(COC(C)=O)OC(C)=O)C(OC(C)=O)C(OC(C)=O)C1OC(C)=O (stereo not given) | 4.35% (inactive)

Row | Compound | growth inhibition
77 | N#C/C(=C\c1ccc2c(c1)OCO2)c1ccccc1 | 3.15% (inactive)
78 | CN1CCCN(C(c2ccccc2)c2ccc(Cl)cc2)CC1 (stereo not given) | 1.95% (inactive)
79 | OCC1CCC(O)C(CO)N1 (stereo not given) | -22.7% (inactive)
80 | CCCCOC(=O)c1ccc(NC(=O)CCl)cc1 | 43.1% (inactive)
81 | COc1ccc(NNS(=O)(=O)O)cc1 | 21.7% (inactive)
82 | C=CCC(OC(C)=O)c1ccc(OC)c(OC)c1 (stereo not given) | 14.7% (inactive)
83 | COc1cccc(C(=O)O)c1OC | 6.55% (inactive)
84 | COc1ccc(-c2csc(NC(=O)Nc3nc(-c4ccc(OC)cc4)cs3)n2)cc1 | 0.7% (inactive)
85 | C=CCNC(=S)N/C=C(/C(=O)c1ccccc1)c1ccccc1 | -45.2% (inactive)
86 | O=C(NCc1ccccc1)/C(=C/c1ccccc1)NC(=O)c1ccccc1 | -33.9% (inactive)
87 | c1cc(CNCCNCc2ccncc2)ccn1 | -46.5% (inactive)
88 | Nc1ccn(C2OC(CO)C(O)C2F)c(=O)n1 (stereo not given) | 11.9% (inactive)
89 | C=COC(=O)CCOCC(CC)CCCC (stereo not given) | 8.95% (inactive)
90 | CCOC(=O)CO | -13.4% (inactive)
91 | O=C(NCCc1ccccc1)/C(=C\c1ccc(Cl)cc1Cl)NC(=O)c1ccccc1 | 1.85% (inactive)
92 | N#Cc1ccc2nc[nH]c2c1 | -13% (inactive)
93 | CCOc1ccc(C(=O)NCC(C)C)cc1 | 26.6% (inactive)
94 | c1ccc2[nH]c(Cc3nc4ccccc4[nH]3)nc2c1 | 50.4% (inactive)
95 | Cc1ccc(/C=N/NC(N)=S)s1 | 49.1% (inactive)
